Active and inactive are the calls of the source. The rule behind the calls is not given here.
assay: Brca1-Bard1 BiLC signal decrease – luminescence, single concentration, counter-screen for Mdm2/MdmX interaction inhibitor project, confirmation (AID 504668); conditions: Brca1/Bard1 bimolecular luciferase complementation counterscreen, at 8 µM, stronger effect = higher value

Row | Structure (SMILES) | inhibition
1 | O=C(Nc1ccc([N+](=O)[O-])cc1)C(=O)Nc1cccc(C(=O)O)c1 | 31% (active)
2 | C=CCn1c(COc2ccccc2)nnc1SC(C)C(=O)N/N=C/c1cc(Cl)ccc1O (centres undefined) | 30.6% (active)
3 | CCC(=O)NC(c1ccc(C)cc1)c1ccc2cccnc2c1O (centres undefined) | 23.7% (active)
4 | COc1ccc(C(O)(CC(C)C)C(CN2CCOCC2)c2ccccc2)cc1 (centres undefined) | 30.5% (active)
5 | C/C(=N\NC(=O)c1c(C)nc2ccccn12)c1ccc(O)cc1O | 33.7% (active)
6 | COc1cc(/C=C/C(=O)N2CCC=CC2=O)cc(OC)c1OC | 26.8% (active)
7 | O=C(/C=C/Nc1ccccc1Br)c1ccccn1 | 24% (active)
8 | COc1cc(/C=C/c2ccc3cccc(O)c3n2)c(Br)cc1O | 29.2% (active)
9 | Cc1cc(C=C2C(=O)c3ccccc3C2=O)c(C)n1-c1ccccc1 | 34.3% (active)
10 | CCN(CC)c1ccc2nc3ccc(N)cc3[n+](-c3ccccc3)c2c1 | 23.6% (active)
11 | CC(C)(c1ccccc1)c1ccc(OCC(O)CNC2CCN(Cc3ccccc3)CC2)cc1 (centres undefined) | 35.2% (active)
12 | O=C(N/N=C\c1c(O)ccc2ccccc12)c1cncc(Br)c1 | 26.8% (active)
13 | COc1ccc(C(NC(C)=O)c2ccc3cccnc3c2O)c(OC)c1 (centres undefined) | 31.2% (active)
14 | O=C(/C=C/c1ccccc1)NC(NC(=S)Nc1cccc(Cl)c1)C(Cl)(Cl)Cl (centres undefined) | 25.6% (active)
15 | C=C(C)Cn1c(SCC(=O)N/N=C/c2c(O)ccc3ccccc23)nc2ccccc2c1=O | 31.4% (active)
16 | COc1ccccc1C(=O)Nc1nc2ccccc2s1 | 31.7% (active)
17 | Cc1cc(C)c2nc(NNC(=O)c3ccc(S(=O)(=O)N4CC(C)CC(C)C4)cc3)sc2c1 (centres undefined) | 23.2% (active)
18 | O=C(CCSc1nc2ccccc2s1)N/N=C/c1c(O)ccc2ccccc12 | 31.6% (active)
19 | Cc1cc(C(=O)COC(=O)C2=COCCO2)c(C)n1-c1ccccc1 | 31.6% (active)
20 | Cc1nnc(NC(=O)Nc2ccc(Cl)c(Cl)c2)s1 | 33.4% (active)

Row | Structure (SMILES) | inhibition
21 | O=C1/C(=C\c2cccc(O)c2O)SC(=S)N1Cc1ccccc1 | 34.2% (active)
22 | Cc1ccc2occ(/C=N/NC(=O)c3ccccc3C)c(=O)c2c1 | 34.4% (active)
23 | COc1ccc(-c2cn[nH]c2-c2ccc(OC)cc2)cc1 | 35.1% (active)
24 | Cc1cc(NC(c2ccc(Cl)cc2)c2ccc3cccnc3c2O)no1 (centres undefined) | 27.4% (active)
25 | COc1ccc(C(=O)O/N=C(\N)c2ccccn2)cc1 | 24.2% (active)
26 | O=C1c2ccccc2S(=O)(=O)N1Cc1nc2ccccc2s1 | 32.9% (active)
27 | Brc1ccc2ncnc(NCc3cccnc3)c2c1 | 26.8% (active)
28 | CCN1C(=O)C(=Cc2cccc(OC)c2Oc2ccc([N+](=O)[O-])cc2[N+](=O)[O-])SC1=S | 27.9% (active)
29 | O=C(C#Cc1ccccc1)Nc1cccc(F)c1 | 30.5% (active)
30 | CCC(=O)NC(c1ccc(C)cc1)c1cc(Cl)c2cccnc2c1O (centres undefined) | 23.8% (active)
31 | COc1cccc2sc(N(CCCN(C)C)C(=O)C(c3ccccc3)c3ccccc3)nc12 | 24.8% (active)
32 | CC(C)c1ccc(-c2nc3ccccc3s2)cc1 | 35.8% (active)
33 | CNC[C@H](CC1CCCCC1)NC[C@H](NCCC1CCCC1)[C@H](C)O | 30.2% (active)
34 | O=C(CCl)NCc1c(Cl)cccc1-n1cccc1 | 35.6% (active)
35 | N=c1c2c(-c3ccccc3)c(-c3ccccc3)n(Cc3ccco3)c2ncn1Cc1ccccc1 | 23% (active)
36 | CCN1CCN(C(c2ccc(C(F)(F)F)cc2)c2ccc3cccnc3c2O)CC1 (centres undefined) | 31.2% (active)
37 | CCCC(=O)NC(c1ccc(N(C)C)cc1)c1ccc2cccnc2c1O (centres undefined) | 29.9% (active)
38 | O=C(N/N=C\c1c(O)ccc2ccccc12)c1ccc(Cn2cccn2)o1 | 24.8% (active)
39 | Nc1nonc1-n1nnc(C(=O)N/N=C/c2cc(Br)ccc2O)c1CNc1ccccc1 | 30.5% (active)

Source: PubChem BioAssay
